# In all, about 150,000 compounds went through this assay and about 6,500 (4.3%) were called active. Roughly 12% stayed inconclusive and do not appear here. The sample as a whole holds a higher share of actives than the screen did. Unmarked numbers belong to inactive results. Calls follow the shape of the dose curve; as a rule, active = well fitted inhibition curve with a large enough effect (not every such curve was filed as active); inconclusive = small, poorly fitted or top-dose-only effect, or another doubt; inactive = no such curve, though single readings can be large or run the other way.
# Target: 15-hydroxyprostaglandin dehydrogenase [NAD(+)] (Homo sapiens) (UniProt P15428)
# Sequence (P15428 whole entry, looked up): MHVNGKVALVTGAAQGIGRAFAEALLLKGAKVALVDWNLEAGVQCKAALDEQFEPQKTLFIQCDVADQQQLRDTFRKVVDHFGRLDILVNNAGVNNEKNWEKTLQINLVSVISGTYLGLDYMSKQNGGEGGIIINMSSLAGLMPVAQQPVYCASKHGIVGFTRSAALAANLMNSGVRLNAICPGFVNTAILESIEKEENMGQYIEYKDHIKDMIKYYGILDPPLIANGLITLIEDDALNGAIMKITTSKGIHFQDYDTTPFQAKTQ
# Experiment: qHTS Assay for Inhibitors of HPGD (15-Hydroxyprostaglandin Dehydrogenase)
# Conditions: purified HPGD, NADH fluorescence kinetic, PGE2 substrate; activity change, negative = inhibition: stronger effect = lower value
# Procedure, shortened: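 NADH formation kinetics: reaction with 30 uM PGE2 and 1 mM NAD+ (final), 20 nM enzyme, Tris-HCl pH 8 with Tween 20, after 15 min compound preincubation at room temperature. Fluorescence change, last versus first of five reads.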
# % is scaled to controls: 0 for no effect and ±100 for the full control effect; potency is read from the fitted curve at half-maximal effect.
SMILES,"activity change, negative = inhibition [%]",Potency
COC(=O)c1ccc(NC(=O)CSc2nnc(CNc3ccc(OC)cc3)n2C)cc1,-6.05,–
CCNc1nc(-c2cc3ccccc3o2)cs1,-4.63,–
Cc1ccc(-n2[nH]c(C)c(/C=N/NC(=O)c3cccc([N+](=O)[O-])c3)c2=O)cc1C,-25.4,–
O=C(NC(=S)NC1CCSC1=O)c1ccccc1F (stereo not drawn),-13.4,–
Cc1cccc(C)c1NC(=O)CSc1ccc([N+](=O)[O-])cn1,-5.79,–
COC(=O)c1sccc1NC(=O)COc1ccc(Cl)cc1,-12,–
O=C(Cc1ccc2c(c1)CCCC2)Nc1ccccc1Cl,–,3.16 µM (active)
CC1=C(C)CC2C(=O)N(c3cccc4ccccc34)C(=O)C2C1 (stereo not drawn),–,25.1 µM (active)
Cc1cc(C)nc(SC2CCCCC2NS(=O)(=O)c2ccc(Cl)cc2)n1 (stereo not drawn),-1.86,–
Nc1ccc(-c2sc(N)nc2-c2ccccc2)cc1,-11,–
CCn1c(Cc2cccs2)nnc1SCC(=O)c1ccc(C)cc1,–,15.8 µM (active)
C=C(C(C)=O)C(O)c1ccc([N+](=O)[O-])cc1 (stereo not drawn),-15.8,–
CCOP(=O)(OCC)C(Nc1cccc(C)c1)c1ccc(F)cc1 (stereo not drawn),-7.61,–
CCCC/C(C)=N/NC(=O)NC1CCCCC1,-6.12,–
O=C(NCc1ccco1)c1sc2cccc(F)c2c1Cl,–,3.98 µM (active)
O=C(OCC(=O)c1cccs1)C1=COCCO1,-17.4,–
CCc1nnc(NC(=O)CCN(c2ccc(C)cc2)S(=O)(=O)c2ccccc2)s1,-10.2,–
NS(=O)(=O)c1ccc(N=Cc2ccc(Br)s2)cc1,-0.454,–
CCCCCCOC(=O)NCC(O)c1ccccc1 (stereo not drawn),-19.8,–
Cc1ccc(Nc2ccc(C(N)=O)cc2[N+](=O)[O-])cc1,-24.4,–
CC(=O)N1c2ccccc2N(Cc2ccc([N+](=O)[O-])cc2)C(=O)C1(C)C,-6.13,–
O=C(Nc1cccc([N+](=O)[O-])c1)c1ccc2c(c1)OCO2,-1.46,–

SMILES,"activity change, negative = inhibition [%]",Potency
O=C(NNC(=S)Nc1ccc(Br)cc1Cl)c1ccco1,-15.2,–
C/C(=N/NC(=O)CSc1ccccn1)c1ccc([N+](=O)[O-])cc1,-12.7,–
Cc1ccc(C(=O)N/C(=C/c2cccnc2)C(=O)O)cc1,-13.7,–
Cc1cc(C=O)c(C)n1-c1ccc(NC2CCCCC2)c([N+](=O)[O-])c1,–,7.94 µM (active)
Cc1cccc(NC(=S)N(CCN(C)C)C(C)c2ccco2)c1 (stereo not drawn),-15.4,–
O=C(CSCC(=O)Nc1cccc([N+](=O)[O-])c1)Nc1ccccc1,-9.37,–
CCCN=C1NC(=O)C(CC(=O)NCCc2ccc(OC)c(OC)c2)S1 (stereo not drawn),-5.13,–
CC1CN(C(=S)SCC(=O)c2ccccc2)CC(C)O1 (stereo not drawn),-10.1,–
Cc1cc(C)cc(OCC(=O)NNC(=O)CCN2C(=O)c3ccccc3C2=O)c1,-12.4,–
Cc1cccc(Cn2c(SCCO)nc3c2c(=O)n(C)c(=O)n3C)c1,-7.66,–
COC(=O)Cc1ccc(N(Cc2ccccc2F)S(=O)(=O)c2ccc(Br)cc2)cc1,-19.6,–
O=c1ccn(Cc2ccccc2Cl)cc1,0.459,–
Nc1nc(SCc2ccccc2Cl)n[nH]1,-3,–
CCOC(=O)C1=C(C)NC(=S)NC1c1cccs1 (stereo not drawn),-5.68,–
CC1(C)CC(=O)C(N=Nc2ccc(S(=O)(=O)N3CCCCCC3)cc2)=C(O)C1,–,25.1 µM (active)
Cc1ccc(/C=N/NC(=O)CNC(=O)COc2ccccc2)o1,-5.29,–
COc1ccc(CC(=O)Nc2cc(S(=O)(=O)N3CCCCC3)ccc2N2CCN(C)CC2)cc1,-7.18,–
COc1cc(SC)ccc1C(=O)NCCOc1ccccc1Cl,-18.8,–
C=CCN1C(=O)C(Cc2ccc(OCC)cc2)SC1=Nc1ccc(C(=O)O)cc1 (stereo not drawn),-8.9,–
Cc1ccc(Oc2ccc(N)cc2)cc1,-24,–
Cc1ccc(S(=O)(=O)c2ccc(Cl)cc2)cc1S(=O)(=O)NC(C(=O)O)C(C)C (stereo not drawn),-5.59,–
O=C(CN1CCN(c2ccc(O)cc2)CC1)Nc1cc(S(=O)(=O)N2CCOCC2)ccc1Cl,-5.21,–

SMILES,"activity change, negative = inhibition [%]",Potency
CCOC(=O)C1CCCN(C(=O)C2CCN(c3nnc(-n4cccc4)s3)CC2)C1 (stereo not drawn),-22.6,–
COc1ccc(-c2csc(NC(=O)COC(=O)c3ccc(Br)o3)n2)cc1,-1.93,–
N#CC1=C(SCc2ccc(C#N)cc2)N=C(N)C(c2nc(-c3ccccc3)cs2)C12CCCCC2 (stereo not drawn),-15.3,–
CC(C)c1ccc(/C=C/C(=O)NNC(=O)c2cccnc2)cc1,-6.71,–
CN(C)S(=O)(=O)c1cccc(NC(=S)N/N=C/C(=O)c2ccccc2)c1,-16,–
Cc1cccc(N2C(=O)SC(SC(=Nc3ccccc3)Nc3ccccc3)C2=O)c1 (stereo not drawn),–,14.1 µM (active)
Cc1ccc(NC(=S)NC2CCCC2)cc1,-9.46,–
CCc1nc2oc3ccccc3c(=O)c2c(=O)n1Cc1ccc(OC)cc1,–,25.1 µM (active)
CCOc1cc(C(=S)N2CCOCC2)ccc1O,–,12.6 µM (active)
Cc1ccc(S(=O)(=O)N2CCC(C(=O)N[C@@H](C)C(=O)NCc3ccco3)CC2)cc1,-1.88,–
O=C(COC(=O)[C@H](Cc1ccccc1)NC(=O)c1cccs1)Nc1cc(F)ccc1F,2.87,–
Cc1cc(C(=O)OCC(=O)Nc2nnc(C(C)C)s2)c2ccccc2n1,-10.9,–
COc1ccc(OCc2cn3c(C)cc(C)nc3n2)cc1,-7.95,–
CN(C)c1cc2c(Nc3ccc4c(cnn4Cc4ccccc4)c3)ncnc2cn1,–,12.6 µM (active)
C=CCNC(=O)/C(=C\c1cccc([N+](=O)[O-])c1)NC(=O)c1ccccc1,-14.6,–
Nc1c(C(=O)NCc2ccccc2)sc2nc3c(cc12)C(=O)CCC3,-24.2,–
CSc1nc(C)cc(SC(C(C)=O)C(=O)Nc2ccccc2)n1 (stereo not drawn),–,25.1 µM (active)
C/C(=C\c1ccccc1)C1NC(=O)c2c(sc3c2CCCC3)N1 (stereo not drawn),-3.55,–
S=c1[nH]nc2c3c4c(sc3ncn12)CCCC4,–,20 µM (active)
COc1ccccc1-c1cc(C(=O)NCCCn2ccnc2)no1,-21.8,–
Cn1cccc1/C=N/NC(=O)c1ccc(OC(F)(F)C(F)F)cc1,-5.18,–
CCOc1ccc(/C=N/NC(N)=S)cc1,-6.57,–

SMILES,"activity change, negative = inhibition [%]",Potency
Cc1cc(Cl)ccc1NC(=S)N1CCC(C(N)=O)(N2CCCCC2)CC1,-9.28,–
O=C(c1cccs1)N1CCN(C(=O)N2CCOCC2)CC1,2.42,–
Cc1ccc(S(=O)(=O)N/N=C\c2cc3c(cc2[N+](=O)[O-])OCO3)cc1,-28.1,–
CCOc1cc(C(=O)OCC(=O)Nc2cccc(C)c2)ccc1OCC(=O)N1CCOCC1,-18.5,–
CCOC(=O)CSc1nc2c(c(=O)n(C)c(=O)n2C)n1Cc1ccccc1F,-4.76,–
CC(C)Cc1cc(C(=O)NCCc2ccccc2)no1,-20.6,–
COc1ccc(NC(=S)NC2CCS(=O)(=O)C2)cc1 (stereo not drawn),-7.38,–
O=C(Nc1ccn(Cc2ccccc2)n1)c1n[nH]c([N+](=O)[O-])c1Cl,–,28.2 µM (active)
CCOC(=O)N1CCN(C(=O)C2CCN(Cc3ccc(OC)cc3OC)CC2)CC1,-11.3,–
C[C@H]1Cc2c(COc3ccccc3)nc3c(c2CO1)CN(C(=O)NCc1ccco1)CC3,-1.13,–
O=C(NCc1ccccn1)c1ccc2nc(-c3ccco3)c(-c3ccco3)nc2c1,–,14.1 µM (active)
C=CCn1cc(C(=O)NCc2ccc(Cl)cc2)c(=O)c2cc(S(=O)(=O)N(CC)CC)ccc21,15.1,–
Cc1nc2ccccc2cc1C(=O)N/N=C/c1ccc([N+](=O)[O-])cc1,-5.88,–
COCCNc1cc(NCCOC)c([N+](=O)[O-])cc1[N+](=O)[O-],-9.02,–
Cc1ccc(S(=O)(=O)N2CCC(N3CCCCCC3)CC2)cc1,-7.84,–
C=CCn1c(CSc2nc3ccccc3s2)nnc1SCC(=O)NCc1ccco1,–,17.8 µM (active)
CN(Cc1ccccc1)c1nc2c(c(=O)[nH]c(=O)n2C)n1CCSc1nc2ccccc2[nH]1,-9.14,–
Cc1ccc(SCCC(=O)OCC(=O)Nc2ncc(Cl)cc2Cl)cc1,-8.54,–
CNC(=O)c1csc(-c2ccccc2)n1,-8.99,–
CCS(=O)(=O)Nc1ccc(C2=NN(S(=O)(=O)c3ccc(F)cc3)C(c3ccco3)C2)cc1 (stereo not drawn),–,12.6 µM (active)
NC(=O)c1c(NC(=O)CSc2nnc(-c3ccco3)n2N)sc2c1CCCC2,–,14.1 µM (active)
O=c1c(O)c(Br)ccc2c(Br)c(O)c(O)c(O)c12,–,15.8 µM (active)

# Source: PubChem BioAssay AID894 (National Center for Advancing Translational Sciences (NCATS), 2007)
